For assay [1], the target named is Mitogen-activated protein kinase 10 (Mus musculus) (UniProt Q61831). The assay is described as follows: JNK3 AlphaScreen Assay (AID 530).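 Also: kinase came from lysate of stimulated human HepG2 cells; signal reports phosphorylation of biotinylated GST-cJun 1-79 at Ser73 with 10 µM ATP; % is scaled to controls: 0 for no effect and ±100 for the full control effect.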 The gist of the method:
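Activity was read by AlphaScreen after JNK3-containing HepG2 lysate (cytokine pre-activated) phosphorylated biotinylated GST-cJun with 10 uM ATP at room temperature. Phospho-Ser73 cJun antibody with Protein-A acceptor beads provided detection.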
Background: In Alpha technology, singlet oxygen from a donor bead excites a nearby acceptor bead.

The nature of assay [2]: Cell Viability - BJ (AID 421; calls by dose curve;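 also: potency is read from the fitted curve at half-maximal effect; cells exposed to compound for 40 hours at 37 °C before readout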). As to conditions: BJ fibroblast viability, qHTS. The gist of the method:
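Cytotoxicity in human BJ foreskin fibroblasts is scored as loss of cellular ATP after a 40-hour exposure, measured by luciferase luminescence. Controls are DMSO and 100 uM tamoxifen.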
In general terms: Quantitative high-throughput screening tests each substance at several concentrations.

Assay [3] can be described thus: Cell Viability - Jurkat (AID 426;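 active = dose-dependent loss of cell ATP signal giving a full or clear fitted curve, ranked by lower potency value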;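 also: potency is read from the fitted curve at half-maximal effect; cells exposed to compound for 40 hours at 37 °C before ATP read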). The note with it: qHTS. In a few lines: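 Cells of the human T-cell leukemia line Jurkat (E6-1) are seeded at 5000 per well, treated with compound across a concentration range for 40 hours at 37 °C, then lysed with CellTiter-Glo; luminescence reports ATP.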
Assay [4] is described as follows: Cell Viability - Hek293 (AID 427;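 active = compounds whose dose-response curve shows a full or clear partial loss of cell viability, called from curve shape rather than a numeric limit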;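 also: potency is read from the fitted curve at half-maximal effect; cells exposed to compound for 40 hours at 37 °C before reading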). The note with it: qHTS. The gist of the method:
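qHTS, human embryonic kidney (adenovirus-transformed) cells; 40 hr cpd, 37 °C; CellTiter-Glo ATP luminescence. Norm: DMSO = 0, 100 uM tamoxifen = 100% inhibition. Hill-fit AC50.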

The nature of assay [5]: Cell Viability - HepG2 (AID 433; calls by dose curve;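 also: potency is read from the fitted curve at half-maximal effect; potency for ATP loss meaning cytotoxicity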). As to conditions: qHTS. The gist of the method: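 Cytotoxicity read as ATP loss (CellTiter-Glo luminescence) after 40 hr compound exposure of HepG2, 1500 cells/well, 37 °C. AC50 by Hill equation; 0% set by DMSO, 100% inhibition by 100 uM tamoxifen.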
Assay [6] is described as follows: Cell Viability - MRC5 (AID 434; calls by dose curve;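 also: potency is read from the fitted curve at half-maximal effect; potency reflects cytotoxicity seen as loss of intracellular ATP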). As to conditions: MRC5 lung fibroblast viability, qHTS. In a few lines: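 ATP luminescence read-out (CellTiter-Glo, 20 min RT) after 40 hr, 37 °C compound exposure of 1500 MRC5 cells/well. Data normalized to DMSO (basal) and 100 uM tamoxifen (100% inhibition); AC50 from standard Hill equation.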
Assay [7] can be described thus: Cell Viability - SK-N-SH (AID 435; calls by dose curve; also: potency is read from the fitted curve at half-maximal effect). The note with it: SK-N-SH neuroblastoma cell viability qHTS. In a few lines:
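qHTS cytotoxicity: CellTiter-Glo ATP luminescence after 40 h compound exposure of human neuroblastoma SK-N-SH cells at 37 °C. AC50 derived by Hill-equation fitting, with DMSO as basal and 100 uM tamoxifen as full inhibition.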

Assay [8] in a line: Cell Viability - N2a (AID 540; active = well fitted curve in the direction sought with a large enough effect; an effect the other way counts as inactive or inconclusive;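 also: plate controls were DMSO alone for no effect and tamoxifen control for full effect; nearly all actives have a fitted effect of over 45% in size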). In a few lines:
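Cytotoxicity was scored as loss of cellular ATP in N2a cells, a mouse neuroblastoma line. Compounds are applied in a qHTS concentration series for 40 hr at 37 °C.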

Assay [9] is described as follows: Cell Viability - NIH 3T3 (AID 541; active = well fitted curve in the direction sought with a large enough effect; an effect the other way counts as inactive or inconclusive; also: nearly all actives have a fitted effect of over 25% in size; also: potency is read from the fitted curve at half-maximal effect;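 as to activity change, negative = cytotoxicity: plate controls were DMSO alone for no effect and tamoxifen positive control for full effect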). As to conditions: NIH 3T3 cell viability, qHTS; activity change, negative = cytotoxicity: at 92.2 µM (top of the series). The gist of the method:
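Cells seeded at 1000/well, rested 5 hr at 37 °C, then dosed and incubated 40 hr at 37 °C. CellTiter-Glo added, 20 min room temperature, luminescence read. AC50 by Hill fit.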

Assay [10] is described as follows: Cell Viability - HUV-EC-C (AID 542; active = well fitted curve in the direction sought with a large enough effect; an effect the other way counts as inactive or inconclusive; also: % is scaled to controls: 0 for no effect and ±100 for the full control effect; nearly all actives have a fitted effect of over 35% in size). The gist of the method:
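Cells were seeded at 1000 per well and incubated 5 hr at 37 °C before compound addition. After 40 hr at 37 °C, CellTiter-Glo reagent was added for 20 min and luminescence read. AC50 values came from Hill-equation modelling.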

Assay [11] is described as follows: Cell Viability - H-4-II-E (AID 543; active = well fitted curve in the direction sought with a large enough effect; an effect the other way counts as inactive or inconclusive; also: % is scaled to controls: 0 for no effect and ±100 for the full control effect; nearly all actives have a fitted effect of over 35% in size). In a few lines: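 Cells seeded at 1500 per well and rested 5 hr; compounds added; 40 hr incubation at 37 °C; CellTiter-Glo added, 20 min at room temperature; luminescence read. Hill-equation fits gave AC50.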
Assay [12] is described as follows: Cell Viability - SH-SY5Y (AID 544; active = well fitted curve in the direction sought with a large enough effect; an effect the other way counts as inactive or inconclusive; also: nearly all actives have a fitted effect of over 55% in size; also: potency is read from the fitted curve at half-maximal effect). In a few lines: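 Cells were plated at 1500 per well and allowed 5 hr at 37 °C. Compounds were added across a concentration range and incubated 40 hr at 37 °C. CellTiter-Glo was added for 20 min at room temperature before luminescence reading.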
Assay [13] is described as follows: Cell Viability - Mesenchymal (AID 546; active = well fitted curve in the direction sought with a large enough effect; an effect the other way counts as inactive or inconclusive;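 also: cells exposed to compound for 40 hours before reading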; also: potency is read from the fitted curve at half-maximal effect;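 as to activity change, negative = cytotoxicity: 0% = DMSO only and -100% = 100 µM tamoxifen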). The note with it: mesenchymal cells viability, qHTS; activity change, negative = cytotoxicity: at 91.7 µM (top of the series). In a few lines: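 Human renal mesenchymal cells (glomerulus-derived), 1000 cells/well, 5 hr 37 °C pre-incubation; compound 40 hr, 37 °C; CellTiter-Glo, 20 min RT; luminescence; AC50 via Hill equation.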

Assay [14] in a line: NFAT Signaling Pathway (AID 444).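 Also: carbachol stimulus at about its EC50 of 1 µM final; % is scaled to controls: 0 for no effect and ±100 for the full control effect.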 The note with it: Jurkat NFAT-bla M1, carbachol, beta-lactamase ratio, 5 h. The gist of the method:
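Jurkat cells with NFAT-driven β-lactamase reporter and co-expressed M1 receptor, stimulated with carbachol (final 1 uM, ~EC50), compound titration, 5 h at 37 °C. CCF4 loaded 1 h at RT; 460/530 nm ratio gave %activity and AC50.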

For assay [15], the target named is Glucocorticoid receptor (Homo sapiens) (UniProt P04150). Briefly: GR-GFP Redistribution (AID 450;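 active = compounds whose dose series gives a full or clear partial fitted curve of increased nuclear translocation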; also: potency is read from the fitted curve at half-maximal effect). As to conditions: U2OS GR-GFP nuclear translocation, laser cytometry, 2 h.
Glucocorticoid receptor (Homo sapiens), sequence (P04150 whole entry, looked up): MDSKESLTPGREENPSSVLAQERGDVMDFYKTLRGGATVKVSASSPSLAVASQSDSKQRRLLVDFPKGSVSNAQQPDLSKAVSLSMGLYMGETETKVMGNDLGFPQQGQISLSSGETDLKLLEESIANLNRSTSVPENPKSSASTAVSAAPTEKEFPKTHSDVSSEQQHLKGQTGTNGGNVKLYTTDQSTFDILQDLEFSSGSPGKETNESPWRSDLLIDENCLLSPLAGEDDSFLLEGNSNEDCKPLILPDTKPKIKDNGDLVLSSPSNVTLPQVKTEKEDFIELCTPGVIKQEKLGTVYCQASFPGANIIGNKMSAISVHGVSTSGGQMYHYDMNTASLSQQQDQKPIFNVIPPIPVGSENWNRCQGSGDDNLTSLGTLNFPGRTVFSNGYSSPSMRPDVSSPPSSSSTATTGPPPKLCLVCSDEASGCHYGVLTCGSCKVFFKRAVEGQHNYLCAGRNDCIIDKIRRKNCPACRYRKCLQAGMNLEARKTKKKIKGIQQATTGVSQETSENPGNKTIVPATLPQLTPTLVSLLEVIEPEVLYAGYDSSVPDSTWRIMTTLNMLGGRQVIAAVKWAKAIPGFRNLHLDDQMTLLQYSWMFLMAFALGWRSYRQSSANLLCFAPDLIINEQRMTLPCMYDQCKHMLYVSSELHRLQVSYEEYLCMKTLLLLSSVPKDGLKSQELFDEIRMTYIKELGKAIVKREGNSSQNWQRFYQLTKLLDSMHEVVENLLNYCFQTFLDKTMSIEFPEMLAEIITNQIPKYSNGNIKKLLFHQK
Assay [16] shares this target. Briefly: GR-EFC Redistribution (AID 451; calls by dose curve; also: potency is read from the fitted curve at half-maximal effect). As to conditions: CHO-K1 GR-EFC translocation, beta-gal luminescence, 2 h. In a few lines:
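CHO-K1 cells expressing nuclear EA and GR-ED fragments of b-gal; compounds titrated up to 46 uM final, 2 h at 37 C. GR nuclear translocation read as complemented b-gal luminescence after 1 h RT detection.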

The nature of assay [17]: Stat Signaling Pathway (AID 446).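 Also: ME-180 cervical cancer cells given 40 pM IL-6 alongside compound; SIE-controlled beta-lactamase reporter measured as 460/530 nm FRET emission ratio; % is scaled to controls: 0 for no effect and ±100 for the full control effect.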 In a few lines:
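Emission at 460 and 530 nm (excitation 405 nm) reports SIE-controlled beta-lactamase in ME-180 cells. Cells received compound with 40 pM IL-6 for 5 hrs at 37 C; data scaled between 300 pM IL-6 and 125 nM JAK-inhibitor controls.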

For assay [18], the target named is Cytochrome P450 1A2 (Homo sapiens) (UniProt P05177). The assay is described as follows: p450-cyp1a2 (AID 410; calls by dose curve; also: potency is read from the fitted curve at half-maximal effect;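 as to activity change, negative = inhibition: -100% = full effect of reference inhibitor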). The gist of the method: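 O-Demethylation of luciferin 6' methyl ether by human CYP1A2 is monitored as luciferase luminescence. Substrate sits at Km (100uM); enzyme is 20nM. Values are scaled to 57 uM furafylline as maximal inhibition.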
Cytochrome P450 1A2 (Homo sapiens), sequence (P05177 whole entry, looked up): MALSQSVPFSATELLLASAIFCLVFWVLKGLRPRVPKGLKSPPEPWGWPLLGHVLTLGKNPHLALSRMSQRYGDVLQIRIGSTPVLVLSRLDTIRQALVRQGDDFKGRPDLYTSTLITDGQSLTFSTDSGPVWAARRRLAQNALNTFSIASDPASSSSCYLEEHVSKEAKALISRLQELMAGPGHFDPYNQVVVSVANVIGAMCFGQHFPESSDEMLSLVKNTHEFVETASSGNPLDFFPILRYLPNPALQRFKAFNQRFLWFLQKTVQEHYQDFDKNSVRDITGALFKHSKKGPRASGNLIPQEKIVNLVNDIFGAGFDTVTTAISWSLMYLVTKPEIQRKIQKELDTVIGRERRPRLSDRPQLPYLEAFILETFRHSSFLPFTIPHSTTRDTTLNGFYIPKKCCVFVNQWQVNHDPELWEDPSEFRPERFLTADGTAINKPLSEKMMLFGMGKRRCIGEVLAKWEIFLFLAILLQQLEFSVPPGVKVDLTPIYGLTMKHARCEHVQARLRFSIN

Several values for one entry are separate records, joined by “and”; a condition that tells them apart may be missing. Equal values may be shown once. Values without a mark were called inactive. Records with an inconclusive call do not appear. Activity calls are given as the source filed them. Unless noted, calls follow the shape of the dose curve; as a rule, active = well fitted curve in either direction with a large enough effect (not every such curve was filed as active); inconclusive = small, poorly fitted or top-dose-only effect, or another doubt; inactive = flat fitted curve, though single readings scatter.

In the case of `CCN1CCC[C@H]1CNC(=O)c1c(O)c(Cl)cc(Cl)c1OC`, in assay [1], the Potency result was “inactive”.

For the molecule `NC(=Nc1ccccc1)Nc1ccccc1`, the Potency in assay [2], in assay [3], in assay [4], in [5], in [6] and in assay [7] was greater than 92 µM in each case. Moreover, the Potency result in [1], in assay [10], in [11], in assay [12] and in [13] was “inactive” throughout. For the same molecule, in [8], the call was inactive. In assay [9], the activity change, negative = cytotoxicity was -3.31%.

Regarding `CCc1cccc(N(C)C(N)=Nc2cccc3ccccc23)c1`, in assay [14] (at 38 µM (top of the series)), the activity change, negative = inhibition is -9.54%. The Potency in [15] and in assay [16] was greater than 46 µM each time. Also, the Potency entry in [1] is “inactive”.

Take `CCn1nc(C(=O)O)c(=O)c2cc3c(cc21)OCO3`: the activity change, negative = inhibition in [14] (at 17.2 µM (top of the series)) was 0.808% and 1.97%; in [14] (at 38 µM (top of the series)), 8.98%. For the same molecule, the molecule was classed as inactive in assay [17]. Moreover, the Potency is > 46 µM and > 20.6 µM in assay [15]; > 46 µM and > 20.6 µM in assay [16]. Further, in [1], the Potency entry is “inactive”.

Turning to `O=C(O)CCCCCCCC(=O)O`, the Potency entry in assay [18] and in [1] was “inactive” throughout. The activity change, negative = inhibition in assay [14] (at 38 µM (top of the series)) was -0.521%.

Take `CC(=O)Oc1cc(C(C)C)c(OCCN(C)C)cc1C`: the Potency was 7.94 µM (active) and 3.16 µM (active) in assay [18]; > 46 µM and > 20.6 µM in [15]; > 46 µM and > 20.6 µM in [16]. Also, the call in assay [17] was inactive. Also, the Potency result in assay [1] is “inactive”.

For the molecule `Cc1nc2c([nH]1)c(=O)n(C)c(=O)n2Cc1ccco1`, in [14] (at 38 µM (top of the series)), the activity change, negative = inhibition was -9.82%. The outcome in assay [17] was inactive. Moreover, the Potency in [15] and in [16] was greater than 46 µM each time. In assay [1], the Potency result was “inactive”.

Regarding `Nc1ncn([C@@H]2O[C@H](CO)[C@@H](O)[C@H]2O)c(=O)n1`, the Potency is greater than 92 µM in assay [2]; 1.01 µM (active) in assay [3]; 6.9 µM (active) in assay [4]; greater than 92 µM in assay [5]; 16.6 µM (active) in assay [7]; 5.01 µM (active) in assay [9]. For the same molecule, the Potency in assay [12] was 6.31 µM (active); in assay [13] it was 31.6 µM (active). Moreover, the Potency entry in assay [1] and in assay [10] was “inactive” in each case.

For `CCCCNc1ccc(C(=O)OCCN(C)C)cc1`, the activity change, negative = inhibition in assay [14] (at 17.2 µM (top of the series)) is -27.7%. The outcome in assay [17] was inactive. Moreover, the Potency in assay [15] is > 46 µM and > 20.6 µM; in [16] it was > 46 µM and > 20.6 µM. In [1], the Potency result is “inactive”.

On to `COc1ccc(CCN(C)CCCC(C#N)(c2cc(OC)c(OC)c(OC)c2)C(C)C)cc1OC` (centres undefined), for which the call in assay [17] was inactive. Moreover, the Potency in assay [15] is greater than 20.6 µM.
